We go through 4 molecules from PubChem BioAssay (EPA / NIEHS).

The structures appear in SMILES notation. Inconclusive results are not listed. The source made the active and inactive calls. Rule for the calls, unless noted: active = hit-call score of the fitted dose curve at least 0.9, where 1 is the maximum; inactive = score below 0.9.

A short description of assay [1]: ATG_PPRE_CIS: Attagene CIS-FACTORIAL HepG2 Assay for human Peroxisome Proliferator-activated Response Element (PPRE) (AID 2282958). The following applies: HepG2 PPRE cis-element reporter, Attagene transcription factor profiling; actives raise or lower the signal. The method in brief:
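Transcript-level reporter induction in transfected HepG2 cells after 24 h chemical exposure, quantified by fluorescence from RT-PCR products separated by capillary electrophoresis.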

Assay [2] is described as follows: ATG_RORE_CIS: Attagene CIS-FACTORIAL HepG2 Assay for human RAR-related Orphan Receptor Element (RORE) (AID 2282959). The following applies: HepG2 Attagene cis-factorial RORE reporter, mRNA; actives raise or lower the signal. The method in brief: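 Multiplexed reporter assay measuring mRNA induction from a cis promoter element in transiently transfected HepG2 cells after 24 h treatment. Detection via RT-PCR and capillary electrophoresis fluorescence; DMSO serves as baseline.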

Assay [3] in a line: ATG_Sox_CIS: Attagene CIS-FACTORIAL HepG2 Assay for human SRY-box transcription factor (SOX) (AID 2282960). The following applies: HepG2 Attagene cis-factorial SOX reporter, mRNA; actives raise or lower the signal. The method in brief: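 Cells were transfected with reporter constructs under cis-regulatory promoters, then exposed to chemicals for 24 h. Reporter transcripts were quantified by fluorescence after RT-PCR and capillary electrophoresis; activity was fitted in both directions against DMSO.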

In assay [4] the target is Transcription factor Sp1 (Homo sapiens) (UniProt P08047). Put plainly: ATG_Sp1_CIS: Attagene CIS-FACTORIAL HepG2 Assay for human Specificity Protein 1 (Sp1) (AID 2282961). The following applies: HepG2 Sp1 cis-reporter transcription, actives raise or lower the signal. The method in brief:
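Measures mRNA induction of an Sp1-linked reporter in HepG2 cells 24 h post-dosing. Multiplexed reporters read by RT-PCR and capillary electrophoresis; DMSO serves as negative control and baseline.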

Assay [5] can be described thus: ATG_SREBP_CIS: Attagene CIS-FACTORIAL HepG2 Assay for human Sterol Regulatory Element Binding (SREBP) (AID 2282962). The following applies: HepG2 Attagene cis-factorial SREBP reporter, mRNA; actives raise or lower the signal. The method in brief:
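Twenty-four hours after chemical dosing of transfected HepG2 cultures, reporter RNA was converted to cDNA, amplified, end-labelled with 6-FAM and resolved by capillary electrophoresis. Responses were fitted relative to DMSO.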

Assay [6] addresses Signal transducer and activator of transcription 3 (Homo sapiens) (UniProt P40763). Put plainly: ATG_STAT3_CIS: Attagene CIS-FACTORIAL HepG2 Assay for human Signal Transducer and Activator of Transcription 3 (STAT3) (AID 2282963). The following applies: HepG2, Attagene cis-factorial STAT3 reporter transcription; actives raise or lower the signal. The method in brief:
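Values derive from bidirectional fits relative to DMSO of reporter mRNA levels, measured by RT-PCR with capillary electrophoresis, in HepG2 cells carrying transiently transfected cis-regulated reporter units and exposed 24 h.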

Assay [7] is described as follows: ATG_TA_CIS: Attagene CIS-FACTORIAL HepG2 Assay for human TA Basal Promoter (AID 2282964). The following applies: HepG2 Attagene CIS-factorial TA basal promoter reporter; actives raise or lower the signal. The method in brief:
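HepG2 cells transiently transfected with multiple reporter units under cis promoter elements, reporting endogenous transcription factor activity; this endpoint tracks the TA basal promoter as background control. Reporter mRNA after 24 h dosing measured by RT-PCR/capillary electrophoresis; bidirectional fits versus DMSO.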

A short description of assay [8]: ATG_TCF_b_cat_CIS: Attagene CIS-FACTORIAL HepG2 Assay for human T-Cell-Factor with beta-catenin (TCF/b-cat) (AID 2282965). The following applies: HepG2 TCF/beta-catenin cis-reporter transcription, actives raise or lower the signal. The method in brief:
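Cells of the HepG2 line carry transiently transfected reporter units whose promoters respond to endogenous factors. Twenty-four hours post-dosing, reporter mRNA induction is measured by fluorescent RT-PCR and capillary electrophoresis, with DMSO as baseline.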

Assay [9] in a line: ATG_TAL_CIS: Attagene CIS-FACTORIAL HepG2 Assay for human TAL Basal Promoter (AID 2282966).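 Note: background control endpoint measuring basal TAL promoter reporter mRNA not a specific factor.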 The following applies: HepG2 Attagene cis-factorial TAL promoter reporter; actives raise or lower the signal. The method in brief:
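HepG2 cells transiently transfected with multiplexed cis-promoter reporter units, dosed 24 h. Reporter mRNA quantified by RT-PCR, 6-FAM labelling, HpaI digestion and capillary electrophoresis; TAL basal promoter serves as background control, fitted bidirectionally versus DMSO.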

A short description of assay [10]: ATG_TGFb_CIS: Attagene CIS-FACTORIAL HepG2 Assay for human Transforming Growth Factor (TGF) (AID 2282967). The following applies: HepG2 Attagene CIS TGFb reporter, mRNA transcription; actives raise or lower the signal. The method in brief:
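HepG2 cells transiently transfected with cis-promoter-driven multiple reporter units measure endogenous TF activity; reporter mRNA quantified at 24 h by RT-PCR, FAM labeling, HpaI digestion and capillary electrophoresis. Bidirectional fit vs DMSO.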

Assay [11] in a line: ATG_VDRE_CIS: Attagene CIS-FACTORIAL HepG2 Assay for human Vitamin D Receptor Element (VDRE) (AID 2282968). The following applies: HepG2 VDRE cis-reporter transcription, actives raise or lower the signal. The method in brief: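 Cell-based multiplexed reporter format in human liver HepG2 cells, 24 h post-dose. Fluorescence from capillary electrophoresis of reporter cDNA gives the signal, with DMSO as negative control and baseline.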

Assay [12] in a line: ATG_M_19_TRANS: Attagene TRANS-FACTORIAL HepG2 Assay for M19 Transcription Factor (Internal Marker) (AID 2282974; active = hit-call score of the fitted dose curve at least 0.9, where 1 is the maximum). The following applies: HepG2 Attagene TRANS-FACTORIAL M19 internal marker reporter. The method in brief: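 After transfection of HepG2 with GAL4-UAS-driven reporter constructs, cells are dosed for 24 h. Total RNA is reverse-transcribed, reporter sequences PCR-amplified and labelled, then HpaI-digested and sized by capillary electrophoresis.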

In assay [13] the target is Estrogen-related receptor gamma (Homo sapiens) (UniProt P62508). Description: ATG_ERRg_TRANS: Attagene TRANS-FACTORIAL HepG2 Assay for human Estrogen-Related Receptor gamma (ERRg) (AID 2282977; active = hit-call score of the fitted dose curve at least 0.9, where 1 is the maximum;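 note: hits increase reporter signal over DMSO so potencies reflect activators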). The following applies: HepG2 Attagene TRANS reporter, ERRg transactivation. The method in brief:
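Transient HepG2 transfectants, 24 h compound exposure, GAL4-UAS reporter mRNA by RT-PCR/6-FAM labelling/capillary electrophoresis; positive direction vs DMSO.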

Assay [14] addresses Glucocorticoid receptor (Homo sapiens) (UniProt P04150). Description: ATG_GR_TRANS: Attagene TRANS-FACTORIAL HepG2 Assay for human Glucocorticoid Receptor (GR) (AID 2282978; active = hit-call score of the fitted dose curve at least 0.9, where 1 is the maximum;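 note: activators score as hits since higher reporter transcript over DMSO is fitted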). The following applies: HepG2 Attagene TRANS GR reporter, mRNA transcription. The method in brief: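 Multiplexed TRANS reporter system, HepG2; 24 h exposure; RNA → oligo(dT) RT → reporter-specific PCR → 6-FAM primer extension → HpaI cut → CE fluorescence. Gain-of-signal vs DMSO.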

In assay [15] the target is Nuclear receptor subfamily 1 group I member 3 (Homo sapiens) (UniProt Q14994). Description: ATG_CAR_TRANS: Attagene TRANS-FACTORIAL HepG2 Assay for human Constitutive Androstane Receptor (CAR) (AID 2282969; active = hit-call score of the fitted dose curve at least 0.9, where 1 is the maximum;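 note: activators raise reporter mRNA above DMSO so AC50 marks induction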). The following applies: HepG2 Attagene TRANS-FACTORIAL CAR reporter. The method in brief:
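HepG2 cells transiently transfected with GAL4-UAS reporter units; TRANS format reads activity of exogenous chimeric NR-Gal4 protein. After 24 h dosing, reporter mRNA quantified by RT-PCR, 6-FAM labelling and capillary electrophoresis; gain of signal fitted against DMSO.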

The target in assay [16] is Bile acid receptor (Homo sapiens) (UniProt Q96RI1). Put plainly: ATG_FXR_TRANS: Attagene TRANS-FACTORIAL HepG2 Assay for Farnesoid X Receptor (FXR) (AID 2282979; active = hit-call score of the fitted dose curve at least 0.9, where 1 is the maximum;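 note: hits raise reporter mRNA above DMSO so AC50 marks FXR activation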). The following applies: HepG2 Attagene TRANS FXR-GAL4 reporter transcription. The method in brief:
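HepG2 cells were transiently transfected with GAL4-UAS reporters driven by chimeric NR-Gal4 proteins and dosed for 24 h. Reporter mRNA was quantified by RT-PCR, fluorescent labelling, HpaI digestion and capillary electrophoresis, with gain of signal scored versus DMSO.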

Assay [17] can be described thus: ATG_GAL4_TRANS: Attagene TRANS-FACTORIAL HepG2 Assay for GAL4 (Internal Marker) (AID 2282976; active = hit-call score of the fitted dose curve at least 0.9, where 1 is the maximum). The following applies: HepG2 Attagene TRANS GAL4 internal marker reporter. The method in brief: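 Background-control readout: GAL4-UAS reporter transcript in transiently transfected HepG2 cells after 24 h compound exposure. Measured by RT-PCR, 6-FAM primer extension, HpaI digest and capillary electrophoresis; gain-of-signal fit versus DMSO.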

Sequence of Signal transducer and activator of transcription 3 (Homo sapiens) (P40763 whole entry, looked up): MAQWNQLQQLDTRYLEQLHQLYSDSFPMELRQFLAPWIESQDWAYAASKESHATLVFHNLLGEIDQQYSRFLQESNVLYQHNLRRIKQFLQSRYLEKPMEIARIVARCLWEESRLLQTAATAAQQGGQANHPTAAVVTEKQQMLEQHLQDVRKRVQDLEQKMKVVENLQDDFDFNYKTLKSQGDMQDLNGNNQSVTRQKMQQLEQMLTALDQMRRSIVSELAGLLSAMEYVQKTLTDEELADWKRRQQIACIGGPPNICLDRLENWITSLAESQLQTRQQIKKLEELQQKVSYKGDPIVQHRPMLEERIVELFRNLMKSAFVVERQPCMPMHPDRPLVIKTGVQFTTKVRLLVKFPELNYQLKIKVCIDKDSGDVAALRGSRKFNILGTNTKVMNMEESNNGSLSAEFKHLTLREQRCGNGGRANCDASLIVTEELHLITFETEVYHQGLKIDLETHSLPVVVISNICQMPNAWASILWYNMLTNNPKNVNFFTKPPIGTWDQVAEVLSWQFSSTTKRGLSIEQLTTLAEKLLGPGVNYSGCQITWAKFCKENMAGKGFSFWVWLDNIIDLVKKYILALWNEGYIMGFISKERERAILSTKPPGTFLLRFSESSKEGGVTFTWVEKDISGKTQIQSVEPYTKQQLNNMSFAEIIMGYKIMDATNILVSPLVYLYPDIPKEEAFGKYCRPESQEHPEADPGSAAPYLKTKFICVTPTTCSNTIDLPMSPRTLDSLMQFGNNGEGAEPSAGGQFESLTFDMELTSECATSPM
Sequence of Transcription factor Sp1 (Homo sapiens) (P08047 whole entry, looked up): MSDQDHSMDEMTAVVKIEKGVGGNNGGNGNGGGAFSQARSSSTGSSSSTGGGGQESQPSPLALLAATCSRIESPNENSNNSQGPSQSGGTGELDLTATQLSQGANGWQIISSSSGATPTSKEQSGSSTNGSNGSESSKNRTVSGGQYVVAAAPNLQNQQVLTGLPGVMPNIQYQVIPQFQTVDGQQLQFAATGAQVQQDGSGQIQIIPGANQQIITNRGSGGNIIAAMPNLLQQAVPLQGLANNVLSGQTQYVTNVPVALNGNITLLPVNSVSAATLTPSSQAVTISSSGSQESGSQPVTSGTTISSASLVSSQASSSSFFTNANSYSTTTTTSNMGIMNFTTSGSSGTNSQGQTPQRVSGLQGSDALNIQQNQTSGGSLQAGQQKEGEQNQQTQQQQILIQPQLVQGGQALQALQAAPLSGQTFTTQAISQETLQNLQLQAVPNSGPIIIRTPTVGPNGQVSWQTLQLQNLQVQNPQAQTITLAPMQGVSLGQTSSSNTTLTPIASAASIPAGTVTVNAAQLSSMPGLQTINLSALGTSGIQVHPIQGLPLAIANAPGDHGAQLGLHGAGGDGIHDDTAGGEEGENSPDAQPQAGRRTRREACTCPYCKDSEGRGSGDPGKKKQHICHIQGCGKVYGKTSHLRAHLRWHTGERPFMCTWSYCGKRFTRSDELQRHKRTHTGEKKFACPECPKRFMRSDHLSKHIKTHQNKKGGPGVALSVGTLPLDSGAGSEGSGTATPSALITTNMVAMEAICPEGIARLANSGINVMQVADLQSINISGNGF
Sequence of Glucocorticoid receptor (Homo sapiens) (P04150 whole entry, looked up): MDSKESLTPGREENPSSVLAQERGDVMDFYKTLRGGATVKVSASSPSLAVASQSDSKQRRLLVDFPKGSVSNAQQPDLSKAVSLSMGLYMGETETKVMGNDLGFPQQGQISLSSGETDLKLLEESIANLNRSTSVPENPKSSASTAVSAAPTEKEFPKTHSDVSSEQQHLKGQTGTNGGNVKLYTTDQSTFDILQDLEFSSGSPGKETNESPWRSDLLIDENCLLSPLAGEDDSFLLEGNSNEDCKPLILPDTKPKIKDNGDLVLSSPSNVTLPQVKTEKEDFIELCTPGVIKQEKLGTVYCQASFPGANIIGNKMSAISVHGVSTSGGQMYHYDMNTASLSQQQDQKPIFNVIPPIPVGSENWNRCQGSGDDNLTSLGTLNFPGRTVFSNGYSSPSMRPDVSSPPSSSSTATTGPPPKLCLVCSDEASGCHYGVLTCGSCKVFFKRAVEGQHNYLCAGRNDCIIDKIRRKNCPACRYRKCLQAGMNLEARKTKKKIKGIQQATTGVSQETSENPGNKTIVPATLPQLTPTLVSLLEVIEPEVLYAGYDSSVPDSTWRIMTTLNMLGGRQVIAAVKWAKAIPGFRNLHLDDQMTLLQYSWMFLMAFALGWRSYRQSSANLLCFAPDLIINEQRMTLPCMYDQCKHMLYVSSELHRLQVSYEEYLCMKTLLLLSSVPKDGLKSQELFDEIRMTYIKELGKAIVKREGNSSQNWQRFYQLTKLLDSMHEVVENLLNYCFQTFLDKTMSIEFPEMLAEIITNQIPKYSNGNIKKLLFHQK
Sequence of Nuclear receptor subfamily 1 group I member 3 (Homo sapiens) (Q14994 whole entry, looked up, the tested form may be a part): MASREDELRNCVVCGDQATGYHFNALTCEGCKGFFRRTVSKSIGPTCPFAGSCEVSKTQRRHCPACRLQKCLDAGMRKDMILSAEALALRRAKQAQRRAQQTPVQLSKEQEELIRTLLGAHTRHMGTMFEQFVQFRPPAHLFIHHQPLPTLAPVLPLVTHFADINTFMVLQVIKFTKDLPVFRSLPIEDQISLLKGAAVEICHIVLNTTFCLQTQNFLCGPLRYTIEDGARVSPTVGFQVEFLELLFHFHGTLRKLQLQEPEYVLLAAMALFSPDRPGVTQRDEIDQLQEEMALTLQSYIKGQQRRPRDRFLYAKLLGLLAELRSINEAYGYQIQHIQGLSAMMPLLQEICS
Sequence of Bile acid receptor (Homo sapiens) (Q96RI1 whole entry, looked up, the tested form may be a part): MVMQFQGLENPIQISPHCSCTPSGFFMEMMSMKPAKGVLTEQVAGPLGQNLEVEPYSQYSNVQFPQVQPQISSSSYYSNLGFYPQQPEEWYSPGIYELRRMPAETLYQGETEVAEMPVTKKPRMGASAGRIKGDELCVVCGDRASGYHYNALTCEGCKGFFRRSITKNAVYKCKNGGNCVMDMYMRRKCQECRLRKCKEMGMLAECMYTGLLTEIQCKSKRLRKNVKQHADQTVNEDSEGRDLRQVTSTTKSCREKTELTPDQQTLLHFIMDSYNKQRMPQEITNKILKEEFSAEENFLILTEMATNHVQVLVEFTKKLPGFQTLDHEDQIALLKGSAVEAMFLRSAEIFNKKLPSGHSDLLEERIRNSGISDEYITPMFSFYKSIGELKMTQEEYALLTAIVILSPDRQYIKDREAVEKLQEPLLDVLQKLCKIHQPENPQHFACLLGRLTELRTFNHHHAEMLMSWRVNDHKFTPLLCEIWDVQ
Sequence of Estrogen-related receptor gamma (Homo sapiens) (P62508 whole entry, looked up, the tested form may be a part): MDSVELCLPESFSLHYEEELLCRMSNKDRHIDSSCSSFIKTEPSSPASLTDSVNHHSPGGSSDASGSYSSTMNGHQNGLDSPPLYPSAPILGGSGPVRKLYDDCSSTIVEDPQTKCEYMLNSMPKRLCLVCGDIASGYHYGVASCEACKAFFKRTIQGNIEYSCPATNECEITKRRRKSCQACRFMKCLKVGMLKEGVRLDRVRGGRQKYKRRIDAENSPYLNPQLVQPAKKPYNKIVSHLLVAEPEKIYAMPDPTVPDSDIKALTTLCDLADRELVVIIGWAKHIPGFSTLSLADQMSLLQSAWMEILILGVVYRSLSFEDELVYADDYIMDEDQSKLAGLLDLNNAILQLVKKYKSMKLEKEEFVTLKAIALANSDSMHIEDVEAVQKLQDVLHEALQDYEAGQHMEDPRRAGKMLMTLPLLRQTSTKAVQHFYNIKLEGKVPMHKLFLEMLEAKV

As a reminder, the AC50 is the concentration giving half of the maximal activity seen. Turning to `CCCCOC(=O)CCCCC(=O)OCCCC`, the result in [1], in assay [2], in [3], in [4], in assay [5] and in [6] was inactive. Further, the outcome in assay [7], in [8], in assay [9], in assay [10], in assay [11] and in [12] was inactive. For the same molecule, in assay [13], the result was inactive. Also, the concentration at half-maximal activity (AC50) in assay [14] is 155 µM (active).
On to `CCCCC(CC)CO` (stereo not given), for which the molecule was called inactive in [1], in assay [2], in assay [3], in assay [4], in assay [5] and in assay [6]. Also, the call in assay [7], in assay [8], in assay [9], in [10], in assay [11] and in assay [15] was inactive. Besides, the outcome in assay [14] and in [16] was inactive.
Consider `Cc1cn([C@H]2C=C[C@@H](CO)O2)c(=O)[nH]c1=O`, for which the molecule was called inactive in assay [1], in assay [2], in [3], in assay [4], in [5] and in assay [6]. Besides, the result in assay [7], in assay [8], in assay [9], in assay [10], in assay [11] and in [15] was inactive. The call in [12] was inactive.
On to `CCCCC(CC)COP(=O)(OCC(CC)CCCC)OCC(CC)CCCC` (stereo not given), for which the outcome in assay [1], in assay [2], in assay [3], in assay [4], in assay [5] and in assay [6] was inactive. The call in assay [7], in assay [8], in assay [9], in [10], in assay [17] and in assay [14] was inactive. Besides, in [16], the outcome was inactive. Also, the concentration at half-maximal activity (AC50) in assay [11] was 610 nM (active).
